In general, inhibition refers to the relative decrease from the control value, in per cent.

Where “and” joins values, the source holds several entries; their conditions need not be identical. Equal entries are not always repeated. Hit rate of the full screen: of about 77,000 compounds, about 4,600 (6%) were called active. Another 1% or so got no clear call; they are omitted. For the sample, actives were picked, then their nearest neighbours and some compounds at random. Unmarked numbers belong to inactive results.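 The calls were made as follows: active = mean inhibition above about 93%, with at least 55% of replicates each passing it (limit read from the data, passing the limit was not always enough); inconclusive = only one of those two conditions holds; inactive = neither condition holds.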

The nature of this assay: growth inhibition of T. cruzi in host fibroblasts – cell-based, beta-gal Tulahuen parasites, NIH3T3 host, luminescence, primary screen (AID 624255). Particulars: T. cruzi beta-gal in NIH3T3, GalScreen luminescence, 90 h; at 8.34 µM; stronger effect = higher value.
Turning to `COc1cccc(-c2ccc3c(c2)[C@@H]2[C@@H](CCN2C(=O)CN2CCOCC2)[C@H](CO)N3)c1`, the inhibition was 88.3%.

In the case of `COc1ccc(NC(=O)Nc2ccc3c(c2)C(=O)N([C@H](C)CO)C[C@H](C)[C@H](CN(C)Cc2ccncc2)OCCCC[C@H](C)O3)cc1`, the inhibition was 97.9%.

In the case of `CN1c2ccc(-c3ccc(C#N)cc3)cc2[C@@H]2[C@@H](CCN2S(=O)(=O)c2cccc(F)c2)[C@@H]1CO`, the inhibition was 72.5%.

`CC(C)CC#Cc1ccc2c(c1)O[C@H](CN(C)S(=O)(=O)c1cccc(F)c1)[C@@H](C)CN([C@@H](C)CO)S2(=O)=O`: the inhibition is 119% (active).

As for `COc1ccccc1-c1ccc2n(c1=O)C[C@H]1[C@H](CO)[C@@H](C(=O)N[C@@H](C)c3ccccc3)[C@@H]2N1C`, the inhibition is 18.4%.

`COc1ccc(NC(=O)N(C)C[C@H]2Oc3cc(-c4ccncc4)ccc3S(=O)(=O)N([C@H](C)CO)C[C@H]2C)cc1`: the inhibition was 70.2%.

Regarding `CN1c2ccc(C3=CCCCC3)cc2[C@H]2[C@H](CCN2S(=O)(=O)c2ccccc2)[C@@H]1CO`, the inhibition is 86.7%.

In the case of `O=C(C[C@H]1CC[C@@H]2[C@H](COC[C@@H](O)CN2Cc2cccc(-c3ccncc3)c2)O1)N1CCOCC1`, the inhibition is 65.1%.

Consider `O=S(=O)(Cc1ccccc1)N1CCCCN2[C@H](CO)[C@@H](c3ccc(-c4cncnc4)cc3)[C@H]2C1`, for which the inhibition is 91%.

For the molecule `C[C@H](CO)N1C[C@H](C)[C@H](CN(C)C(=O)NC2CCCCC2)Oc2ccc(NC(=O)CCCN(C)C)cc2CC1=O`, the inhibition was 25.8%.

As for `CCC(=O)N1CCCCN2[C@H](C1)[C@@H](c1ccc(/C=C/c3ccccc3)cc1)[C@@H]2CO`, the inhibition is 105% (active).

Turning to `CC(=O)Nc1ccc2c(c1)C(=O)N(C)[C@@H]1CC[C@@H](CC(=O)NCC3CCCCC3)O[C@@H]1CO2`, the inhibition was 8.56%.

On to `OC[C@@H]1Nc2ccc(-c3cccc(F)c3)cc2[C@H]2[C@@H]1CCN2Cc1ccncc1`, for which the inhibition was 115% (active).

Regarding `O=C(C[C@@H]1CC[C@@H]2[C@H](COC[C@@H](O)CN2Cc2ccccc2)O1)NCCc1ccccc1`, the inhibition is 13.4%.

Regarding `CC(C)NC(=O)N(C)C[C@H]1OCCCC[C@H](C)Oc2ccc(NC(=O)Nc3ccc(C(F)(F)F)cc3)cc2C(=O)N([C@H](C)CO)C[C@@H]1C`, the inhibition was 36.4%.

As to `CO[C@H]1CN(C)C(=O)c2cc(NC(=O)C3CCCCC3)ccc2OC[C@H](C)N(C(=O)c2ccccc2)C[C@H]1C`, the inhibition was 7.09%.

On to `CNC[C@H]1OCCCC[C@@H](C)Oc2ccc(NS(C)(=O)=O)cc2C(=O)N([C@@H](C)CO)C[C@H]1C`, for which the inhibition is 61.9%.

Take `CC(C)NC(=O)N(C)C[C@H]1OCCCC[C@@H](C)Oc2ccc(NC(=O)Nc3cccc4ccccc34)cc2C(=O)N([C@H](C)CO)C[C@@H]1C`: the inhibition is 33.3%.

Turning to `O=C([C@H]1N[C@H]2c3ccc(-c4ccccc4)c(=O)n3C[C@H]2[C@@H]1CO)N1CCOCC1`, the inhibition is -8.75%.

Turning to `C[C@@H]1CN([C@@H](C)CO)S(=O)(=O)c2ccc(C#Cc3cccc(F)c3)cc2O[C@H]1CN(C)S(=O)(=O)c1cn(C)cn1`, the inhibition is 61.3% and -15.4%.

Take `Cc1ccc(S(=O)(=O)Nc2ccc3c(c2)CC(=O)N([C@H](C)CO)C[C@@H](C)[C@H](CN(C)S(=O)(=O)c2c(C)noc2C)O3)cc1`: the inhibition is -10.8%.

Consider `COCC(=O)Nc1ccc2c(c1)C(=O)N(C)C[C@H](OC)[C@@H](C)CN(C(=O)Cc1cccnc1)[C@@H](C)CO2`, for which the inhibition was -9.25%.

Turning to `COc1cccc(S(=O)(=O)N(C)C[C@@H]2Oc3cc(C#CCN(C)C)ccc3S(=O)(=O)N([C@@H](C)CO)C[C@@H]2C)c1`, the inhibition was 91.4%.

With `CN1C(=O)c2cc(NC(=O)Nc3ccccc3Cl)ccc2OC[C@H]2O[C@@H](CC(=O)O)CC[C@H]21`, the inhibition is 15.3%.

For `O=C(C[C@H]1CC[C@@H]2[C@H](COC[C@@H](O)CN2C(=O)Nc2cccc(F)c2)O1)NCc1ccccc1F`, the inhibition is -36.9%.

Consider `Cc1ccc(S(=O)(=O)N(C)C[C@@H]2OCCCC[C@@H](C)Oc3ccc(NC(=O)C4CCCCC4)cc3C(=O)N([C@H](C)CO)C[C@H]2C)cc1`, for which the inhibition was 24%.

`CC=Cc1ccc2n(c1=O)C[C@H]1[C@H](CO)[C@@H](C(=O)NCC3CC3)N(Cc3nccs3)[C@@H]21` (mixture of isomers): the inhibition was -71.1%.

Regarding `Cc1ccc(S(=O)(=O)Nc2ccc3c(c2)C(=O)N(C)[C@H]2CC[C@H](CC(=O)O)O[C@H]2CO3)cc1`, the inhibition was 22.9%.

For the molecule `Cc1ccc(S(=O)(=O)N2C[C@H](O)COC[C@@H]3O[C@@H](CC(=O)NCC4CCCCC4)CC[C@H]32)cc1`, the inhibition was 5.15%.

As to `COc1ccc(NC(=O)N(C)C[C@@H]2OCCCC[C@@H](C)Oc3ccc(NS(=O)(=O)c4cn(C)cn4)cc3C(=O)N([C@@H](C)CO)C[C@H]2C)cc1`, the inhibition was 18.4%.

As to `CS(=O)(=O)N1[C@H](C#N)[C@H](c2ccc(C#CC3CC3)cc2)[C@H]1CO`, the inhibition was 93%.

For `C[C@H](CO)N1C[C@H](C)[C@H](CN(C)S(=O)(=O)c2ccc(F)cc2)Oc2ncc(-c3ccc(F)cc3)cc2C1=O`, the inhibition was 22.6%.

With `O=C(NCc1cccc(F)c1)[C@H]1[C@H](CO)[C@H]2Cn3c(cccc3=O)[C@@H]1N2`, the inhibition is 23.3%.

Regarding `Cc1ccccc1-c1ccc2c(c1)O[C@H](CN(C)C)[C@@H](C)CN([C@H](C)CO)S2(=O)=O`, the inhibition was 30%.

Consider `C[C@H]1CN([C@@H](C)CO)S(=O)(=O)c2ccc(C#CC3CCCC3)cc2O[C@@H]1CN(C)C(=O)c1cccc(F)c1`, for which the inhibition was 115% (active).

`CO[C@H]1CN(C)C(=O)c2cc(NC(=O)C3CCC3)ccc2OC[C@H](C)N(Cc2nccs2)C[C@H]1C`: the inhibition was 16.8%.

Turning to `COc1ccc(NC(=O)Nc2ccc3c(c2)[C@H]2C[C@H](CC(=O)NC4CCCCC4)O[C@H](CO)[C@H]2O3)cc1`, the inhibition is -22.1%.

Take `CCCC#Cc1ccc([C@H]2[C@@H](CO)N3CCCCN(S(=O)(=O)Cc4ccccc4)C[C@H]23)cc1`: the inhibition was 54.7%.

Consider `COCCNC[C@@H]1[C@H](c2ccccc2)[C@H](CO)N1c1nc(C)c(C)s1`, for which the inhibition was 100% (active).

`CN(C)CCCNC(=O)C[C@H]1CC[C@H]2[C@@H](COC[C@H](O)CN2C(=O)c2ccncc2)O1`: the inhibition was -84.6%.

With `C[C@@H]1CCCCO[C@@H](CN(C)Cc2ccc(C(=O)O)cc2)[C@H](C)CN([C@H](C)CO)C(=O)c2cc(NS(=O)(=O)c3cccs3)ccc2O1`, the inhibition was -101%.

Regarding `COc1ccc(CN(C)C[C@@H]2Oc3ccc(NC(=O)Nc4cccc5ccccc45)cc3C(=O)N([C@H](C)CO)C[C@H]2C)cc1`, the inhibition is 74.4%.

`O=C(C[C@@H]1C[C@@H]2c3cc(NC(=O)c4ccc5c(c4)OCO5)ccc3O[C@@H]2[C@@H](CO)O1)NCc1ccc(Cl)cc1`: the inhibition was 97.9% (active).

In the case of `COc1ccc(-c2cn(CC[C@@H]3CC[C@@H](NS(=O)(=O)c4ccccc4C)[C@H](CO)O3)nn2)cc1`, the inhibition was -38.7%.

Take `CN1c2ccc(-c3ccc(F)cc3)cc2[C@@H]2[C@@H](CCN2S(=O)(=O)c2ccc(F)cc2)[C@@H]1CO`: the inhibition was 90.2%.

`O=C(C1CCC1)N1CCCCN2[C@H](CO)[C@H](c3ccc(-c4cccc(F)c4)cc3)[C@@H]2C1`: the inhibition is 99.7% (active).

Turning to `CC(=O)N(C)C[C@H]1Oc2cc(C#CCN(C)C)ccc2S(=O)(=O)N([C@@H](C)CO)C[C@@H]1C`, the inhibition was 106% (active).

As to `CC(C)CC#Cc1cnc2c(c1)C(=O)N([C@H](C)CO)C[C@H](C)[C@@H](CN(C)C(=O)Cc1cccnc1)O2`, the inhibition was 3.64%.

With `COc1cccc(C(=O)Nc2ccc3c(c2)C(=O)N(C)C[C@@H](OC)[C@@H](C)CN(C)[C@@H](C)CO3)c1`, the inhibition was -27.6%.

As for `O=C(Nc1ccccc1)[C@@H]1[C@@H](CO)[C@@H]2Cn3c(cccc3=O)[C@@H]2N1C(=O)C1CC1`, the inhibition is 90.7%.

Regarding `COc1ccccc1-c1ccc([C@@H]2[C@@H](CO)N3CCCCN(C(=O)c4ccncc4)C[C@@H]23)cc1`, the inhibition is 52.8%.

Regarding `C[C@@H]1CCCCO[C@H](CN(C)C(=O)Nc2ccc(C(F)(F)F)cc2)[C@H](C)CN([C@H](C)CO)C(=O)c2cc(NC(=O)Nc3ccc(C(F)(F)F)cc3)ccc2O1`, the inhibition was 120% (active).

As to `C/C=C/c1ccc([C@H]2[C@@H](CO)N3CCCCN(C(=O)c4ccc(F)cc4)C[C@@H]23)cc1`, the inhibition was 90.9%.

On to `C[C@H](CO)N1C[C@H](C)[C@H](CN(C)Cc2ccc(C(F)(F)F)cc2)Oc2ccc(NS(=O)(=O)c3ccc(Cl)cc3)cc2C1=O`, for which the inhibition was 127% (active).

On to `COc1ccc(C#Cc2ccc([C@H]3[C@@H](CO)N4CCCCN(S(=O)(=O)c5cn(C)cn5)C[C@H]34)cc2)cc1`, for which the inhibition is 50.5%.

In the case of `C[C@@H]1CN([C@@H](C)CO)C(=O)c2cc(NS(C)(=O)=O)ccc2O[C@@H](C)CCCCO[C@@H]1CN(C)S(=O)(=O)c1cn(C)cn1`, the inhibition is -54%.

As for `CCCC(=O)Nc1ccc2c(c1)C(=O)N(C)C[C@@H](OC)[C@H](C)CN(C(C)=O)[C@H](C)CO2`, the inhibition is -1.03%.

For `CN1C(=O)c2cc(NC(=O)Nc3ccccc3F)ccc2OC[C@H]2O[C@H](CC(=O)NCc3ccc(-c4ccccc4)cc3)CC[C@H]21`, the inhibition was 101% (active).

Take `CCCNC(=O)c1cc2c(c(-c3cccc(-c4ccc(F)cc4)c3)n1)[C@@H](CCO)N([S@](=O)C(C)(C)C)C2`: the inhibition was 87.5%.

For `C[C@H]1CN([C@@H](C)CO)S(=O)(=O)c2ccc(-c3cccc(F)c3)cc2O[C@@H]1CN(C)C`, the inhibition is -32.3% and -49.6%.

`C[C@H](O)C#Cc1ccc2c(c1)O[C@H](CN(C)C(=O)C1CCCCC1)[C@@H](C)CN([C@H](C)CO)S2(=O)=O`: the inhibition is 60.6%.

Consider `COc1ccc(NC(=O)N(C)C[C@H]2Oc3c(NC(=O)NC(C)C)cccc3C(=O)N([C@@H](C)CO)C[C@H]2C)cc1`, for which the inhibition was 39.4%.

On to `Cc1ccc(-c2cnc3c(c2)C(=O)N([C@H](C)CO)C[C@@H](C)[C@H](CN(C)Cc2ccccc2C(=O)O)O3)cc1`, for which the inhibition is -6.32%.

With `CN1C(=O)c2cc(NS(=O)(=O)c3ccc(F)cc3)ccc2OC[C@@H]2O[C@@H](CC(=O)O)CC[C@H]21`, the inhibition is 20.4%.

As to `CNC[C@H]1OCCCC[C@H](C)Oc2ccc(NC(=O)Nc3c(C)noc3C)cc2C(=O)N([C@H](C)CO)C[C@H]1C`, the inhibition was 104% (active).

For `COc1cccc(CNC(=O)c2cc3c(c(-c4cccc(-c5ccc(C#N)cc5)c4)n2)[C@@H](CCO)N([S@](=O)C(C)(C)C)C3)c1`, the inhibition was 84.2%.

In the case of `CCNC(=O)C[C@@H]1CC[C@@H]2[C@@H](COc3ccc(NC(=O)Nc4ccccc4F)cc3C(=O)N2C)O1`, the inhibition is 19.6%.

For the molecule `C[C@@H]1CN([C@@H](C)CO)C(=O)Cc2cc(NC(=O)C3CCCCC3)ccc2O[C@@H]1CN(C)Cc1ccc(C(=O)Nc2ccccc2N)cc1`, the inhibition was 103% (active).

As to `O=C(c1ccncc1)N1CCCCN2[C@H](CO)[C@@H](c3ccc(C#Cc4ccccn4)cc3)[C@H]2C1`, the inhibition is 91.2%.

On to `Cc1ccc(S(=O)(=O)N(C)C[C@@H]2Oc3ncc(-c4cc5ccccc5o4)cc3C(=O)N([C@H](C)CO)C[C@@H]2C)cc1`, for which the inhibition is 117% (active).

The record behind these values is PubChem BioAssay AID624255 (Broad Institute, 2012).
